ALDH1A1 inh: qHTS Assay for Inhibitors of Aldehyde Dehydrogenase 1 (ALDH1A1). Potency, µM (titrated, usually from 75.3 µM), for inactives: at the highest dose activity, negative = inhibition, hits mostly inhibitors. Purified ALDH1A1, NADH fluorescence, propionaldehyde substrate. hit rate 7.3% among 220,000; active = well fitted inhibition curve with a large enough effect, not every such curve was filed as active; inconclusive = small, poorly fitted or top-dose-only effect, or another doubt; inactive = no such curve, though single readings can be large or run the other way;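 note: potency is the fitted concentration of half-maximal effect; plate controls were no enzyme wells and a reference inhibitor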
miR-21 act: qHTS Assay for Modulators of miRNAs and/orActivators of miR-21; HeLa miR-21 FLuc reporter, luciferase, 48 h; Potency, µM (top dose mostly 38.3 µM), for inactives: at the top dose activity change, positive = activation, actives largely listed as activators; 340,000 tested, under 10 active; AID 2288, 2010;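 note: % of control where 0% means no effect; miR-21 action dims this reporter so a rising signal means less miR-21 action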
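Using DMEM plus 10% FBS, HeLa miR-21-FLuc cells are incubated with test compounds (final up to about 40uM) for 48 hours; firefly luciferase signal is then imaged following reagent-mediated lysis.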
Lamin A splicing: qHTS Assay for Modulators of Lamin A Splicing. Potency, µM (top dose mostly 46.1 µM), without a hit: at the highest dose ratio change, negative = inhibition, hits mostly inhibitors. hit rate 0.01% among 200,000. AID 1487, 2009. HeLa LMNA splicing GFP/RFP minigene ratio, 48 h; active = well fitted inhibition curve with a large enough effect in the signal ratio, with a control signal flat, not every such curve was filed as active; inconclusive = small, poorly fitted or top-dose-only effect, or effect the other way, or a change in a side signal; the % refers to the signal ratio; note: potency is the fitted concentration of half-maximal effect; % is set by controls: 0 for no effect and ±100 for the full control effect
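Read-out is the ratio of GFP to DsRed2 object intensity, acquired by 488 nm laser-scanning cytometry on HeLa lamin A-EGFP minigene reporter cells. Compound incubation 48 hrs at 37 °C in Opti-MEM with 2% FBS; DMSO 0.5% final.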
KDM4E inh: qHTS Assay for Inhibitors of Human Jumonji Domain Containing 2E (JMJD2E); Lysine-specific demethylase 4E (Homo sapiens), B2RXH2; JMJD2E catalytic domain, FDH-coupled NADH fluorescence (FDH is formaldehyde dehydrogenase); Potency, µM (top dose mostly 57.1 µM), inactives show at the top dose activity change, negative = inhibition, usual class: inhibitors; hit rate 1.6% among 230,000; active = well fitted inhibition curve with a large enough effect, not every such curve was filed as active; inconclusive = small, poorly fitted or top-dose-only effect, or another doubt; inactive = no such curve, though single readings can be large or run the other way;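 note: potency is the fitted concentration of half-maximal effect; 0% = wells with enzyme and -100% = buffer wells without enzyme; nearly all actives have a fitted effect of over 50% in size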
Target sequence (B2RXH2 1-337 limits assumed): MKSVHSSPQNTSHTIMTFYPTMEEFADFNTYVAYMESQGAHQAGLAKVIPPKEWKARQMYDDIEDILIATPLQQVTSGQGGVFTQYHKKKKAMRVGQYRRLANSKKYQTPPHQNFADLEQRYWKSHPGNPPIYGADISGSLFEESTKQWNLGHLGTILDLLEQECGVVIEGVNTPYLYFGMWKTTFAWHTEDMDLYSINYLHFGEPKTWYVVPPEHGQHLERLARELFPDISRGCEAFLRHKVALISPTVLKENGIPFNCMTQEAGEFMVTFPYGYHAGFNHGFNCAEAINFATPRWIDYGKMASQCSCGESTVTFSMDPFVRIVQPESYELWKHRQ
G9a inh: qHTS Assay for Inhibitors of Histone Lysine Methyltransferase G9a. Histone-lysine N-methyltransferase EHMT2 (Homo sapiens), Q96KQ7. G9a H3K9 monomethylation, AlphaScreen, 2 h. Potency, µM (titrated, usually from 102 µM), inactives show at the highest dose activity, negative = inhibition, hits mostly inhibitors. hit rate 8.8% among 350,000; note: potency is the fitted concentration of half-maximal effect; % is set by controls: 0 for no effect and ±100 for the full control effect; nearly all actives have a fitted effect of over 75% in size
Target sequence (Q96KQ7 913-1193 limits assumed): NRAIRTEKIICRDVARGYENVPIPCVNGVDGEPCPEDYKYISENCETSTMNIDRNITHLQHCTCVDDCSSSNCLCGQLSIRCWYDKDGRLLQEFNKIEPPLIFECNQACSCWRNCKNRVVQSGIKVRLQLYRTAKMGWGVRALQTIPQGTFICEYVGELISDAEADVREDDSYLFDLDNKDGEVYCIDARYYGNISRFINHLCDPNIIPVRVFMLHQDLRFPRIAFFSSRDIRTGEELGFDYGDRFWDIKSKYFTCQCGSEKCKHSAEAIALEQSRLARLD
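Enzyme 20 nM + cpd, 15 min RT; add b-H3K9 pep 500 nM / SAM 20 uM; 2 h RT; anti-H3K9me1 Ab 0.5 ug/mL + SA donor / anti-rabbit acceptor beads 20 ug/mL each, 10 min; AlphaScreen read.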
Sfp inh: qHTS Assay for Inhibitors of Bacillus subtilis Sfp phosphopantetheinyl transferase (PPTase); hit rate 3.5% among 310,000; 4'-phosphopantetheinyl transferase ffp (Bacillus subtilis), Q9F4F7; Biochemical Sfp PPTase activity, qHTS; Potency, µM, without a hit: largest response in the series, negative = inhibition, usual class: inhibitors; AID 1490, 2009;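 note: the enzyme is Sfp with the accession as filed and its product quenches rhodamine fluorescence; potency is the fitted concentration of half-maximal effect; 0% = enzyme reaction without inhibitor and -100% = no enzyme wells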
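Compounds were incubated with enzyme (final 15 nM) for 15 min at room temperature before substrate addition started the reaction. Fluorescence at 525 nm excitation, 598 nm emission was recorded immediately and after 30 minutes.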
An asterisk follows results filed as active; ? = inconclusive; · = not tested or not shown; [ ] = remark or other dose. Hits are enriched below; roughly 13% of the tested compounds scored in any of these assays. Unless noted, calls come from the whole dose curve; as a rule, active = well fitted curve in the direction sought with a large enough effect; inconclusive = small, poorly fitted or top-dose-only effect, or another doubt; inactive = no such curve, though single readings can be large; an effect the other way counts as inactive or inconclusive.

SMILES	ALDH1A1 inh	miR-21 act	Lamin A splicing	KDM4E inh	G9a inh	Sfp inh
CCC(C)Nc1nc(Cl)nc(N(C#N)CN2C(=O)c3ccccc3S2(=O)=O)n1 (stereo not drawn)	13µM*	-1%	-11%[46 µM]	14%	?	2%
O=C(O)c1cccnc1SCc1cn2cc(Br)ccc2n1	13%	4%	7%[46 µM]	0%	50µM*	-6%
Cc1occc1C(=O)/C(C#N)=C/c1ccc(O)c(Br)c1	·	4%	·	·	50µM*	8%
Cc1ccc(C(=O)O/N=C2\CCS(=O)(=O)c3sccc32)cc1	?	1%	13%	6%	-2%[59 µM]	21%
CCSc1ncc(/C=N/Nc2ccc([N+](=O)[O-])cc2)n1C	5%	-23%	3%	-6%	?	-9%
COc1ccc(N2CCN(CCCNC(=O)CC3Oc4ccc(C)cc4NC3=O)CC2)cc1 (stereo not drawn)	?	-1%	-11%	-4%	35µM*	-4%
CCOC(=O)c1ccc(NC=C2C(=O)OC3(CCCCC3)OC2=O)cc1	?	-2%	13%	4%	33%[12.7 µM]	1%
C=CCc1ccccc1OCCNCc1ccccc1	-15%	-15%	-8%[46 µM]	?	8.9µM*	-20%
O=C(CSc1ccccc1C(=O)O)NCc1ccccc1	12%	-6%	·	1%	-45%	27%
CCOc1ccccc1NC(=O)c1cnn2c(C(F)F)cc(-c3ccccc3)nc12	·	?	·	·	-36%[59 µM]	·
Cc1nn(C)c(C)c1NC(=O)CCl	2%	-5%	-4%[46 µM]	-9%	45µM*	7%
COc1ccc(Oc2nc3c(c(=O)n(C)c(=O)n3C)n2Cc2ccccc2)cc1	16µM*	2%	5%	-3%	13%	6%
O=C(Nc1ccc(O)c2c(=O)cc(-c3ccccc3Cl)oc12)c1ccc(F)cc1	·	0%	·	1%	?	18%
CCOC(=O)C1/C(=N\O)CC(C)(O)C(C(=O)OCC)C1c1ccc(OC)c(OC)c1 (stereo not drawn)	11%	-2%	-6%	-5%	-27%[59 µM]	7%
CCC(CC)c1nnc(NC(=O)CN2C(=O)c3ccccc3C2=O)s1	-4%	1%	11%[46 µM]	3%	45µM*	-10%
COCCNC(=O)C(c1ccc(C)o1)N(CC1CCCO1)C(=O)Cn1nnc2ccccc21 (stereo not drawn)	-3%	-4%	12%	-3%	50µM*	-7%
COc1ccc(NC(=O)Nc2ccccc2OCc2cc(=O)n3ccccc3n2)c(OC)c1	·	0%	?	·	-30%[59 µM]	·
CC(C)(C)c1ccc(-n2nc(C#N)c(Cl)cc2=O)cc1	13µM*	?	·	?	?	-16%
COc1c(C=O)cc2c3c1CCCN3CCC2	·	7%	·	·	1%	2%
Cc1ccc(/C=N/NC(=O)c2cccs2)cc1[N+](=O)[O-]	7%	-66%	5%	2%	20%	15%
C[C@H]1CN(Cc2ccccc2)C(=O)[C@@H]1CC(=O)NCc1ccccc1	·	-3%	·	·	?	-15%
COc1ccccc1NC(=O)C1=C(C)Nc2nc(CCCO)nn2C1c1cccnc1 (stereo not drawn)	5%	-2%	-6%	-5%	50µM*	-10%
O=C(Cn1c(=O)oc2cc(S(=O)(=O)N3CCCCC3)ccc21)Nc1cccc(Cl)c1	·	-14%	·	·	-7%[59 µM]	·
COc1ccccc1CNCc1ccc(C)cc1	·	6%	·	·	3.2µM*	-17%
NCCC[C@@H](CC(=O)N[C@@H]1CCNC[C@H]1C(=O)N[C@H](CC(=O)N[C@@H](CCC(=O)O)CC(=O)O)Cc1ccccc1)NC(=O)C[C@H](Cc1ccccc1)NC(=O)[C@@H]1CNCC[C@H]1N	5%	·	·	1%	·	-15%
SMILES	ALDH1A1 inh	miR-21 act	Lamin A splicing	KDM4E inh	G9a inh	Sfp inh
O=C(Cn1ncc2c3ccccc3n(Cc3ccccc3)c2c1=O)NCCc1ccc(Cl)cc1	·	-5%	·	·	-1%[59 µM]	·
COc1ccc(N2CCN(C(=O)Cc3ccc(C)cc3)CC2)cc1	·	-1%	·	·	71µM*	-7%
O=C1CC(=O)Nc2cc(S(=O)(=O)N3CCN(c4ccc([N+](=O)[O-])cc4)CC3)ccc2N1	·	6%	·	·	13µM*	5%
Nc1ccc(C(=O)Nc2ccccc2C(=O)O)cc1	1%	5%	-3%	0%	40µM*	-2%
COc1ccc2c(CNCCc3ccccc3)c(C(=O)O)n(Cc3cccc(F)c3)c2c1	·	12%	-15%[46 µM]	·	?	·
Cc1c(C)n(Cc2ccccc2)c2ccc(C(=O)N3CCN(c4ccccc4F)CC3)cc12	·	-8%	·	·	?	·
Clc1ccccc1OCCn1ccnc1	?	-4%	1%	-16%	10µM*	-27%
Clc1cc(Br)ccc1OCCN1CCOCC1	?	-23%	11%	5%	10µM*	?
CC1CCCN(CCOCCOc2ccc(Br)cc2Cl)C1 (stereo not drawn)	-3%	0%	?	?	10µM*	-25%
CCOc1ccccc1NC(=O)CN(C)S(=O)(=O)c1ccc(C(=O)N2CCOCC2)s1	·	-5%	6%[46 µM]	·	-1%[59 µM]	·
Cc1nnc(SCC(=O)OC2CC(C)CCC2C(C)C)[nH]c1=O (stereo not drawn)	?	-3%	0%	-1%	21%[59 µM]	7%
CCOC(=O)C1CCc2sc(N)c(C#N)c21 (stereo not drawn)	?	3%	7%	?	15%[59 µM]	50µM*
CC(Oc1ccccc1)C(=O)Nc1cccc(-c2nc3ccccc3[nH]2)c1 (stereo not drawn)	7%	13%	-6%	1%	50µM*	2%
Cc1noc(C)c1-c1cc(N2CCNCC2)ncn1	?	·	-2%	·	2%[0.501 µM]	-2%
Cc1ccc2c(CN3CCCc4ccccc43)cc(=O)oc2c1C	16µM*	-22%	-7%	?	?	-24%
COc1ccc(CCNC(=O)CN2CCN(c3ccccc3Cl)CC2)cc1	3.2µM*	-4%	8%	-3%	-49%[59 µM]	13%
S=c1sc2ccccc2n1CCc1ccncc1	·	·	·	·	3%[2.33 µM]	·
CN(C)c1ccc2c3c(ccc(N(C)C)c13)C(=O)OC2	·	4%	·	-10%	·	-3%
O=C(O)C1CCCCC1C(=O)Nc1ccc(S(=O)(=O)N2CCCC2)cc1 (stereo not drawn)	·	2%	·	·	11%	9%
Cc1ccc(N2CC(C(=O)Nc3ccc(S(=O)(=O)N4CCOCC4)cc3)CC2=O)cc1Cl (stereo not drawn)	·	·	·	·	7%[2.33 µM]	·
NC(=O)CN1C(=O)NC2(CCCc3ccccc32)C1=O (stereo not drawn)	·	-2%	·	·	47%	19%
